# Assay results from PubChem BioAssay (NCI).
# The panel holds about 83,000 compounds, 20% with a hit somewhere; the sample as a whole holds those more often.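 Testing used 96-well plates and a 48-hour single-concentration exposure. Example: -40 means 40% of the starting cells died.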 Active and inactive are the calls of the source. How the source made its calls: active means growth percent below 10; inactive means the rest.
# Tested on: HOP-92 NSCLC
# Assay: NCI-60 one-dose screen, 48 h (100 = growth as untreated, 0 = no growth, -100 = all killed)
# Conditions: 10 µM unless noted
row,Compound,growth
1,COc1ccc(Nc2ncccc2C(=O)NCc2cn(Cc3cccc(Oc4ccccc4)c3)nn2)c(OC)c1,62% (inactive)
2,N/C(=N\S(=O)(=O)c1ccccc1)Nc1nc2ccccc2s1,76.2% (inactive)
3,O=S(=O)(NCCCNc1nccc(-n2ccc3cccnc32)n1)c1cccc(C(F)(F)F)c1,106% (inactive)
4,COc1cc(NC(N)=NCCC(C)(C)Oc2ccc(C(F)(F)F)cc2)ncc1C#N,-10.6% (active)
5,COc1ccc2c(c1)[nH]c(=O)c1c3cc(OC)ccc3cn21,45.1% (inactive)
6,FC(F)(F)c1cccc(-c2cn3c(ccc4ccccc43)n2)c1,102% (inactive)
7,COc1ccc(CN2CCc3c(Sc4ccccc4)nc(N)nc3C2=O)c(OC)c1,-11.4% (active)
8,COc1ccc(Nc2ncccc2C(=O)NCc2cn(Cc3cccc(Oc4ccccc4)c3)nn2)cc1,68.5% (inactive)
9,CCN(CC)CCC(CNc1ccnc2cc(Cl)ccc12)c1ccc(Cl)cc1 (centres undefined),-39.9% (active)
10,Cc1ccc(S(=O)(=O)C2=C3C(=C(c4ccccc4)c4ccccc43)CN(S(=O)(=O)c3ccc(C)cc3)C2)cc1,3.21% (active)
11,O=C1C(Cl)=C(Nc2ccccn2)C(=O)c2ccccc21,102% (inactive)
12,COc1cc(/C=C/C(=O)N2CCN(C(=O)/C=C/c3cc(OC)c(OC)c(OC)c3)CC2)cc(OC)c1OC,99.7% (inactive)
13,c1ccc(-c2nnc(-c3ccccn3)s2)nc1,89.7% (inactive)
14,Cc1c(C(=O)/C=C/c2csc3ccccc23)[n+](=O)c2ccccc2n1[O-],43.9% (inactive)
